TDP1 cell noCPT – qHTS for Inhibitors of human tyrosyl-DNA phosphodiesterase 1 (TDP1): qHTS in cells in absence of CPT; 15% of 420,000 active; DT40 Tdp1-/- hTDP1 cells, no CPT, ATP luminescence, 48 h; Potency, µM (titrated, usually from 46.2 µM), without a hit: at the highest dose activity change, negative = growth inhibition, actives largely listed as inhibitors; further: potency means the concentration at half of the fitted maximal effect; nearly all actives have a fitted effect of over 55% in size
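Luminescent ATP content (CellTiter-Glo) served as the growth readout. Knockout chicken DT40 cells expressing human TDP1 were exposed to compounds without camptothecin for a minimum 48 hr at 37 °C.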
HT1080 IDH1KD tx – kills HT-1080 cells with IDH1 knockdown; 2% of 360,000 active; Potency, µM (top dose mostly 46.1 µM), inactives show at the highest dose activity, negative = toxicity, usual class: cytotoxic; HT-1080 IDH1 knockdown viability, ATP luminescence, 48 h;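 further: potency means the concentration at half of the fitted maximal effect; 0% = DMSO wells and -100% = cell-free medium wells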
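Luminescent ATP read-out (CellTiter-Glo, 10 min at room temperature) after 48 h compound exposure at 37 °C gave viability of IDH1-knockdown HT-1080 cells. Activity was normalised to DMSO and cell-free wells, then fitted as concentration-response curves.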
HT1080NT lethal – kills 2HG-producing HT-1080-NT fibrosarcoma cells | HT-1080-NT fibrosarcoma viability, CellTiter-Glo ATP luminescence, 48 h | Potency, µM (titrated, usually from 46.1 µM), inactives show at the top dose activity, negative = less viability, usual class: cytotoxic | 1.6% of 360,000 active | AID 686970;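 further: NT is the 2HG producing partner of a matched IDH1 knockdown line; potency means the concentration at half of the fitted maximal effect; 0% = DMSO-treated cells and -100% = media-only wells without cells; nearly all actives have a fitted effect of over 55% in size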
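Read-out is CellTiter-Glo luminescence after 10 minutes at room temperature, following 48 hours' compound treatment of HT-1080-NT cells (750 cells/well, RPMI, 5% FBS, 37 degrees C).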
DT40 TDP1 CPT – growth inhibition of DT40 Tdp1-/-;hTDP1 cells with camptothecin (screen for TDP1 inhibitors); 12% of 420,000 active; Potency, µM (top dose mostly 46.2 µM), without a hit: at the top dose activity change, negative = growth inhibition, hits mostly inhibitors; AID 686979; chicken DT40 Tdp1-/-;hTDP1 cells + 20 nM CPT, ATP luminescence, 48 h; further: potency means the concentration at half of the fitted maximal effect; nearly all actives have a fitted effect of over 55% in size
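Cell growth measured by CellTiter-Glo luminescence after a minimum 48 h, 37 C compound exposure with 20 nM CPT in Tdp1-knockout DT40 cells stably expressing hTDP1, seeded 400/well; qHTS titration format.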
IL1B secr inh – inhibitors of inflammasome signaling (IL-1 beta secretion) | AID 743279 | activity change, % at 57.5 µM | 4.7% of 360,000 active | THP-1 LPS/ATP IL-1B secretion, AlphaLISA, 16 h; hits give low values; in the data active means activity change below about -50%; inconclusive means mostly about -30% to -49%
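THP-1 cells pretreated 1 hr with compounds (up to 57.5 uM final), then stimulated with LPS (250 ng/mL final) plus ATP (1.25 mM final); secreted IL-1B measured by AlphaLISA after 16 hr, decreased signal indicating inhibition.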
An asterisk follows results filed as active; u = inconclusive; x = no result shown. A selection: hits, their analogues and other compounds. The true share with any hit is near 19%. Unless noted, the call rests on the fitted dose curve; in most records, active means well fitted curve in the direction sought with a large enough effect; inconclusive means small, poorly fitted or top-dose-only effect, or another doubt; inactive means no such curve, though single readings can be large; an effect the other way counts as inactive or inconclusive. Unless noted, on the % scale 0 is the no-effect control and ±100 the full control effect.

SMILES	TDP1 cell noCPT	HT1080 IDH1KD tx	HT1080NT lethal	DT40 TDP1 CPT	IL1B secr inh
COc1ccc(C(C)C)cc1S(=O)(=O)n1cnc(C)c1	23µM*	u	u	16µM*	6
CCOC(=O)c1c(C)sc(Sc2ccc(Cl)cc2[N+](=O)[O-])c1OC	u	-12%	-3%	u	-15
CN(C)c1ncnc2c1ncn2[C@H]1CN(Cc2ccncc2)C[C@@H](CO)O1	u	0%	0%	-27%	28
C=C1C(=O)O[C@H]2[C@H]1[C@@H](O)CC(=C)[C@@H]1CC(=O)[C@@H](C)[C@H]21	6.5µM*	u	u	5.2µM*	-92*
CN(C)CCN(Cc1ccccc1)C(=O)C1CCN(c2ncnc3c2nc2n3CCCCC2)CC1	0%	-4%	1%	-27%	u
CC(=O)c1ccc(OCCCC(=O)Nc2cc(S(=O)(=O)N3CCCCC3)ccc2C)cc1	23µM*	-13%	-13%	u	6
CCCCn1c(=N)n(CC(=O)c2ccco2)c2ccccc21	u	-5%	u	u	u
CNS(=O)(=O)c1ccc(NC(=O)c2cc(-c3ccncc3)nc3ccc(Cl)cc23)cc1	-12%	-1%	-5%	-20%	0
CCc1nc2ccc(C(=O)NCc3ccc(OC)cc3)cn2c1N(CC)CCN(C)C	-14%	7%	-2%	2%	-11
NC(=S)Nc1cccc(F)c1	-6%	24%	1%	5%	8
Cc1cccc(/C(N)=N/OC(=O)c2ccoc2C)c1	u	16µM*	u	0.65µM*	-1
COc1ccc(CNC(=O)C[C@H]2C[C@H](C(=O)N3CCCCC3)[C@@]3(C)c4[nH]c5cc(-c6ccco6)ccc5c4CCN3C2=O)cc1OC	18µM*	-14%	-1%	u	0
O=C1C2CC=CCC2C(=O)N1c1ccc(OCC(O)Cn2nnc3ccccc32)cc1 (configuration not stated)	23µM*	-1%	1%	u	50
Cc1cnc(C(=O)Nc2ccc(-n3cnnn3)cc2)cn1	u	3%	6%	18µM*	9
CCOc1ccc(NC(=O)NC23CC4CC(CC(C4)C2)C3)cc1	23µM*	-21%	-18%	21µM*	-67*
Cc1ccc(CCNS(=O)(=O)c2ccc3c(c2)NC(=O)C(C)C(=O)N3)cc1 (configuration not stated)	23µM*	-8%	7%	-22%	15
O=C(CC(O)(c1ccccc1)c1ccccc1)Nc1ccccn1	u	2%	7%	15µM*	21
COc1ccc(CNC(=O)OC23CN(C(=O)OC(C)C)N(C(=O)OC(C)C)CC2(O)CN(S(=O)(=O)c2ccc(C)cc2)C3)cc1OC (configuration not stated)	u	-7%	-5%	u	-6
CCC(C)n1c(=O)c2sccc2n2c(CCCC(=O)N3CCN(c4ccccc4)CC3)nnc12 (configuration not stated)	u	x	x	-65%	x
CCS(=O)(=O)NCCNc1ccc([N+](=O)[O-])cc1	-14%	17%	13%	-9%	30
CCc1ccc2c(c1)[C@H]1OCC[C@H]1[C@@H](c1cccs1)N2	7.3µM*	3.7µM*	4.1µM*	13µM*	23
Cc1cc(-c2ccc(C)c(S(=O)(=O)NCCCN3CCCCCC3)c2)on1	-28%	0%	-4%	-24%	-51*
O=C(NNC(=O)C(Cl)Cl)c1cnn(-c2ccccc2)c1C(F)(F)F	-8%	0%	-4%	-6%	0
Cc1ccc(Cn2c(C(C)Nc3nc(-c4ccc(Cl)c([N+](=O)[O-])c4)cs3)nc3cc(C(F)(F)F)ccc32)cc1 (configuration not stated)	u	-4%	-4%	u	-1
Cc1csc(NC(=O)c2ccc(COc3ccccc3)o2)n1	-21%	u	-22%	u	12
SMILES	TDP1 cell noCPT	HT1080 IDH1KD tx	HT1080NT lethal	DT40 TDP1 CPT	IL1B secr inh
CCN(C(=O)CN1CCN(c2cccc(C(F)(F)F)c2)CC1)c1c(N)n(Cc2ccccc2)c(=O)[nH]c1=O	-27%	-9%	-18%	-23%	27
CCOC(=O)c1cnc2ccc(Br)cc2c1NCCN1CCOCC1	21µM*	x	x	21µM*	x
COc1ccc(NC2CCCN(C(=O)c3ccc(C(C)=O)s3)C2)cc1 (configuration not stated)	-6%	-2%	-2%	-14%	38
O=C(/C=C/c1ccccc1)OCCN1C(=O)c2ccccc2C1=O	-4%	18%	15%	0%	2
CCOc1ccc(NC(=O)CC2C(=O)N(c3cccc(C)c3)C(=O)N2Cc2cccs2)cc1 (configuration not stated)	21µM*	x	x	u	x
CC(C)C(=O)N1c2nc(-c3ccco3)nn2C2(CCCCC2)[C@@H]2CCCC[C@@H]21	-12%	x	x	-22%	x
CCCCNS(=O)(=O)c1ccc2nc(SCC(=O)c3ccccc3OC)[nH]c2c1	u	u	u	10µM*	u
CSc1ccc(Cn2c(C)c(C(=O)NCc3cccc(C(F)(F)F)c3)sc2=O)cc1	u	-16%	-18%	u	-12
Cc1cccc(NC(=S)NNC(=O)c2cccc([N+](=O)[O-])c2)c1	-22%	8%	-6%	-15%	5
Cc1cc(C)n(S(=O)(=O)c2ccccc2[N+](=O)[O-])n1	-24%	11%	4%	u	-28
Cc1[nH]c2ccc(-c3nnc(SCC(=O)NCc4ccco4)n3Cc3ccccc3)cc2c1C	23µM*	-27%	u	u	0
CCCCCCCN(CCCCCCC)c1ccc(/C=C/c2ccnc3ccccc23)cc1	-15%	x	x	-22%	x
CC(C)(C)C(=O)NC1(C(F)(F)F)NC(=O)N(c2ccccc2F)C1=O (configuration not stated)	11%	10%	14%	21%	6
COc1ccc2[nH]c(=O)c(CNc3ccc(C)cc3C)cc2c1	21µM*	-17%	-3%	5.8µM*	-13
COc1cc(NC(=O)Cn2nnc(-c3ccccc3N)n2)cc(OC)c1	u	-28%	-11%	u	-59*
COc1cccc(-c2sc3cc(OC)c(OC)cc3c2-c2ccc(OCCN3CCCCC3)cc2)c1	13µM*	16µM*	u	18µM*	-11
